Experimental data from PubChem BioAssay.
Unmarked numbers belong to inactive results. No rule for the calls is given here.

Molecular target: L-lactate dehydrogenase (Plasmodium falciparum (isolate CDC / Honduras)) (UniProt Q27743)
Test: PfLDH activity inhibition – cell lysate, 3D7 strain, counter-screen for P. falciparum growth inhibition project (AID 2304);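 also: 0% = vehicle and 100% = reference inhibitor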
Settings: P. falciparum 3D7 crude extract, LDH APAD/NBT absorbance; at 2 µM; hits give high values

Chain of L-lactate dehydrogenase (Plasmodium falciparum (isolate CDC / Honduras)) (Q27743 whole entry, looked up): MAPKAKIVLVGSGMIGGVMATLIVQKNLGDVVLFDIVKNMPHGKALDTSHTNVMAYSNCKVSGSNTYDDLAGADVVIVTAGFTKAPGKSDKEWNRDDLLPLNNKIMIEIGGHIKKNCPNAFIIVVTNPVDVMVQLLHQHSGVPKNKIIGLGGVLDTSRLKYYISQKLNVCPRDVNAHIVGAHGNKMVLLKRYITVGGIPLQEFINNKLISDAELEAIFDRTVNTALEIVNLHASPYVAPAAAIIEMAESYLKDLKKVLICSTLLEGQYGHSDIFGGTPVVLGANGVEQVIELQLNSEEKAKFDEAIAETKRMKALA

Row | Structure (SMILES) | inhibition [%]
1 | O=C(Nc1ccc2nccc(N3CCN4CCC[C@H]4C3)c2c1)c1ccc(Cl)c(Cl)c1 | -8
2 | NC(=O)c1cccc(C(=O)Nc2cccc(-c3ccc(-c4nc5ccccc5[nH]4)s3)c2)c1 | 1
3 | COc1ccc(CCNCCCCCCNCCc2ccc(-c3ccccc3)cc2)cc1OC | 1
4 | CC(ON1C(N)=NC(N)=NC1(C)C)c1ccccc1 (stereo not given) | 0
5 | CC(C)CCN1CCC(Oc2cccc(NC(=O)c3ccc(C(F)(F)F)cc3)c2)CC1 | -2
6 | CCc1cn2c3c(cc(C(=O)N[C@@H](Cc4ccccc4)[C@H](O)CNC4CC4)cc13)N(CC)S(=O)(=O)CC2 | -3
7 | Cc1cccc2[nH]c(-c3ccc(-c4cccc(NC(=O)C(C)CN(C)C)c4)s3)nc12 (stereo not given) | 0
8 | CCn1c(C(C)C)cc2c3c(N)nc(N)nc3ccc21 | 2
9 | COc1ccc(NC(=O)Nc2cccc(-c3ccc(-c4nc5c(C)cccc5[nH]4)s3)c2)cc1 | 8
10 | C=C(C)C1CC=C(CN2CCC(N3CCc4cc(NC(=O)c5cc(C)on5)ccc43)C2)CC1 (stereo not given) | 0
11 | O=C(Nc1ccccc1Cl)c1cc2ccccc2cc1O | -4
12 | CCCCN1CCN(Cc2cccc(NC(=O)c3ccc(Cl)c(Cl)c3)c2)CC1 | 1
13 | c1cn(-c2ccc(CNc3nccc(Nc4ccc(OCCN5CCOCC5)cc4)n3)cc2)cn1 | -2
14 | CCN(Cc1ccccc1)C1CCN(Cc2cc(Br)ccc2O)CC1 | -1
15 | O=C(Nc1ccc(OC2CCN(Cc3ccc(F)cc3)CC2)c(Cl)c1)c1ccccc1 | -4
16 | COc1ccccc1NC(=O)NC1CCN(CCCCCNC(=O)/C=C/c2ccc(Cl)c(Cl)c2)CC1 | -1
17 | CCOC(=O)NC1=NC(C)(C)N(OCCCOc2ccc(C)cc2C)C(NC(=O)OCC)=N1 | 7
18 | Cc1ccc2c(c1)c(-c1ccccc1)c(-c1ccccc1)n2CC(O)CN1CCN(CC=Cc2ccccc2)CC1 (stereo not given) | 6
19 | COc1ccc2nccc(NC(=O)C3(O)CCC(NCc4ccc5c(c4)NCCS5)CC3)c2n1 (stereo not given) | -1
20 | O=C(NCc1ccc(F)cc1)c1cnc(N2CCN(c3ccncc3)CC2)c(Cl)c1 | 2

Row | Structure (SMILES) | inhibition [%]
21 | CC1(C)N=C(N)N=C(N)N1OCCc1ccccc1 | 2
22 | Cc1ccccc1C1CCN(C2CCC(NC(=O)c3cc4cc(C(C)C)ccc4[nH]3)CC2)CC1 (stereo not given) | -3
23 | O=C(NCC1CCN(Cc2cccc(C(F)(F)F)c2)C1)c1cc(-c2cccc(Cl)c2)cs1 (stereo not given) | -5
24 | COc1ccc(CCNCCCCCCNCCc2ccc(Cl)c3ccccc23)cc1OC | 6
25 | Cn1nccc1C(=O)NCCNCc1cccc(-c2csc(-c3nc4ccccc4[nH]3)c2)c1 | 0
26 | c1ccc(COc2ccccc2COc2ccccc2-c2ccc3cccnc3n2)cc1 | 5
27 | O=C(/C=C/c1ccc(Cl)c(Cl)c1)NCCCCCN1CCC(NC(=O)Nc2ccc(F)c(Cl)c2)CC1 | 5
28 | CN(C)Cc1cccc2[nH]c(-c3csc(Cc4cc(Cl)ccc4OCc4ccccc4)n3)nc12 | -2
29 | Cc1c(-c2cccc(C(C)(C)NC3CCN(Cc4ccccc4)CC3)c2)cnc(N)c1C | -6
30 | CCc1sc(N2CCN(C)CC2)nc1C(=O)Nc1ccc(F)cc1C(F)(F)F | 5
31 | Cc1cc(NN=Cc2cccc(Cl)c2)c2cc(F)ccc2n1 | -5
32 | COc1cccc(C(=O)NCCc2cccc(Cl)c2)c1Oc1ccccc1 | -1
33 | CCc1cccc(NC(=O)/C=C/c2ccc3c(c2)CN(C)CC3)c1 | -1
34 | CC1CN(Cc2csc(Nc3ccccc3)n2)CC(C)O1 (stereo not given) | 0
35 | CCCCCCCCc1c(C)[nH]c(C)c(I)c1=O | 4
36 | CCc1cc2c3c(N)nc(N)nc3ccc2n1CC | -1
37 | Cc1cc(-c2ccc3c(c2)CCN(CCC2CCC(NC(=O)/C=C/c4cccc(Cl)c4)CC2)CC3)on1 (stereo not given) | -4
38 | CCCCCCc1cnc2nc(N)nc(N)c2c1C | -8
39 | N#Cc1ccc(NC(=O)NC2CCN(CCCCCNC(=O)/C=C/c3ccc(Cl)c(Cl)c3)CC2)cc1 | 0
40 | CN1CCN(CCNc2c3ccccc3nc3c2ccc2ccccc23)CC1 | -6
